Screening data deposited in PubChem BioAssay by several laboratories.
Smad3 inh – inhibitors of human Smad3 transcription factor binding; P84022; TR-FRET Smad3/Dy647-FoxH1 peptide binding, europium anti-His; inhibition, % at 25 µM; AID 630; actives 0.29% (n = 88,000);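 active means compounds that reduce the energy-transfer binding signal between the protein and its labelled peptide by more than half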
MT1-MMP txn act – activates MT1-MMP transcription; actives 0.16% (n = 86,000); HT1080 MT1-MMP promoter luciferase reporter, luminescence, overnight; hits give high values; activation factor at 10 µM; AID 750;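 active means activation factor of at least 2 for MT1-MMP transcription at 10 µM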
ERa SRC1 inh – blocks coactivator binding to human estrogen receptor alpha | P03372 | TR-FRET ER-alpha LBD / SRC-1 peptide, estradiol-bound | inhibition, % at 25.6 µM | actives 1.7% (n = 86,000); in the data active means inhibition above about 50%
Target sequence (P03372 whole entry, looked up, the tested form may be a part): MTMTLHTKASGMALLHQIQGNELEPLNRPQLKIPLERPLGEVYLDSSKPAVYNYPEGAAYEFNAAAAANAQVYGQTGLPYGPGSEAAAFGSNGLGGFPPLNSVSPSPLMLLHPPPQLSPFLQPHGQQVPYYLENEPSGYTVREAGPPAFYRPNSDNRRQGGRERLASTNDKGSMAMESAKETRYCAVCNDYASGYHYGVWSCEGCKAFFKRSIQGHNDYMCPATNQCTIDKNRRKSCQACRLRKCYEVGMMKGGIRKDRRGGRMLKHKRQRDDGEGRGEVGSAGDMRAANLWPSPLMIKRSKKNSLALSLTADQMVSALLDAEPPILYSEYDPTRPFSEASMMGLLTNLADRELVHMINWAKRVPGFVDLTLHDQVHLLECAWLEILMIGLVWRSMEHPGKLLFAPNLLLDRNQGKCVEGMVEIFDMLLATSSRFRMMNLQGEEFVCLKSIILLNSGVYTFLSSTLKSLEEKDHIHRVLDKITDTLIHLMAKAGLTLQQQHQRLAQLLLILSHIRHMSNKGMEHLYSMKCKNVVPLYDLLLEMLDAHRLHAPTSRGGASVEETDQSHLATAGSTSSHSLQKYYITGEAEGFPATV
ERb SRC1 inh – blocks coactivator binding to human estrogen receptor beta. TR-FRET ER-beta LBD / SRC1-Cy5 peptide binding; receptor agonist-loaded with 1 µM estradiol. Q92731. inhibition, % at 25.6 µM. actives 1.3% (n = 86,000). AID 633;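 active means compounds whose percent inhibition of the receptor-coactivator binding signal exceeds about 50% in the single-dose screen, limit read from the data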
MMP-13 inhibitor – blocks human MMP13 activity. P45452. actives 0.07% (n = 65,000). inhibition, % at 4 µM. MMP-13 fTHP FRET cleavage, Mca fluorescence;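 active means inhibition above the mean of compound-free control plate wells plus 3 SD, cut at about 14% in these data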
ERa coact pot – ER-alpha (human) coactivator binding potentiation | TR-FRET ERalpha-LBD/SRC-Cy5 coactivator binding, 2 h; 100 = basal binding, no effect | P03372 | AID 639 | actives 1.3% (n = 86,000) | coactivator binding (% of control), % at 25.6 µM; in the data active means activity above about 200%;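 further: binding measured in presence of low estradiol as agonist stimulus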
Large screens that a line does not name were inactive; [ ] = remark or other dose. This is a sample that favours compounds with a hit; in the whole collection about 3.5% have one here.

N=C1C(c2ccc(Br)cc2)=C(O)C2CCc3ccccc3N12 (centres undefined)	none
CN(C)C(=O)c1ccccc1-c1ccccc1	ERa coact pot 241
CCCc1cc(=O)oc2cc(OCC(=O)OC)cc(OCC(=O)OC)c12	ERa coact pot 622.0[fluorescence artefact?]
CCn1c(C(=O)N2CCCC(C(=O)NCCc3ccc(C)cc3)C2)cc2sccc21 (centres undefined)	none
O=C(NC(=S)Nc1ccccc1N1CCCC1)c1ccc(-c2cccc([N+](=O)[O-])c2)o1	none (no result: MMP-13 inhibitor)
Nc1c(C(O)(C(F)(F)F)C(F)(F)F)ccc2ccccc12	ERa coact pot 285.8[fluorescence artefact?]
Cc1ccc(NC(=O)CSc2nnc(-c3ccco3)c(-c3ccco3)n2)cc1	ERa SRC1 inh 80.9[fluorescence artefact?], ERb SRC1 inh 73.6[fluorescence artefact?]
COc1ccc(Cc2nnc(NC(=O)c3c(-c4ccccc4)noc3C)s2)cc1OC	none
CCn1c(SCC(=O)c2ccc(O)c(O)c2)nnc1-c1ccccc1OC	ERb SRC1 inh 53.9
CCOc1ccc(C(=O)OCC(=O)NCc2ccco2)cc1OCC	ERa SRC1 inh 70.0[fluorescence artefact?], ERb SRC1 inh 52.0
CCCCOC(=O)C1=C(C)NC2(O)c3ccccc3C(=O)C12O (centres undefined)	none
O=S(=O)(c1cccc(-c2csc(-c3ccccc3)n2)c1)N1CCOCC1	ERa coact pot 272
CCOc1ccc2c(O)csc2c1	none
CN(C)C(=O)Cn1c(SCC(=O)N2CCCc3ccccc32)nc2ccccc21	ERa coact pot 829[fluorescence artefact?]
Cc1oc(-c2ccc(Cl)cc2)cc1-c1nn2c(-c3ccco3)nnc2s1	none
O=C(Nc1ccc(N2CCOCC2)cc1)Nc1ccc2nc(-c3ccco3)c(-c3ccco3)nc2c1	ERa SRC1 inh 53[fluorescence artefact?], ERb SRC1 inh 59[fluorescence artefact?]
O=C1c2ccccc2C(=O)C1c1nccc2ccccc12	none (no result: Smad3 inh, MT1-MMP txn act, ERa SRC1 inh, ERb SRC1 inh, ERa coact pot)
Cn1c(=O)c(C(=O)COC(=O)c2cc(-c3ccco3)nc3ccccc23)c(N)n(Cc2ccccc2)c1=O	none (no result: Smad3 inh, ERa SRC1 inh, ERb SRC1 inh, MMP-13 inhibitor, ERa coact pot)
CN1CCN(CC#CC(C)(O)C2CC3C=CC2C3)CC1 (centres undefined)	none
CCOC(=O)c1[nH]c(C)c(C(=O)OCC(=O)NC(=O)NC(C)(C)C)c1C	none
O=C(NCc1ccco1)c1ccc(=O)[nH]n1	ERb SRC1 inh 66.6[fluorescence artefact?]
CNC(=O)Oc1ccc2c(c1)[C@]1(C)CCN(C)[C@@H]1N2C	none (no result: ERb SRC1 inh)
Cc1ccc2c(c1)CCCN2C(=O)Nc1ccc2c(c1)OCO2	none
COc1cccc(NC(=O)CSc2ncnc3c2oc2ccccc23)c1	ERa SRC1 inh 64.2[fluorescence artefact?], ERb SRC1 inh 57.4[fluorescence artefact?], ERa coact pot 372.8[fluorescence artefact?]
C/C(N[O-])=C(\C)[N+]([O-])=[Co].CC(=N\[O-])/C(C)=N/[O-].O[C@@H]1[CH-]CCCC1.c1ccncc1	Smad3 inh 71.3 (no result: MT1-MMP txn act, ERa SRC1 inh, ERb SRC1 inh, MMP-13 inhibitor, ERa coact pot)
COc1ccc(-c2cc3nc4c(c(=O)n3[nH]2)CCC4)cc1	ERa SRC1 inh 52.0[fluorescence artefact?]
Nc1nc(SCCC2CCCCC2)c2[nH]cnc2n1	none (no result: MT1-MMP txn act, ERa SRC1 inh, ERb SRC1 inh, MMP-13 inhibitor, ERa coact pot)
COc1ccc(NC(=O)N2CCN(c3cccc(C(F)(F)F)c3)CC2)cc1	none
Cc1nnc(SCC(=O)N2CCOCC2)s1	none
CCc1ccccc1NS(=O)(=O)c1ccc2[nH]cc(C(=O)NCC3CCCO3)c(=O)c2c1 (centres undefined)	ERa SRC1 inh 65
COC(=O)c1ccccc1NC(=O)c1c(O)c2cccc3c2n(c1=O)CCC3	none
Nc1c(C(=O)Nc2ccccc2)sc2nc3c(c(-c4ccco4)c12)CCC3	none (no result: MMP-13 inhibitor)
CCCCCCNC(=O)c1cc(-c2ccco2)nc2ccccc12	ERa SRC1 inh 85[fluorescence artefact?], ERb SRC1 inh 75 (no result: MMP-13 inhibitor)
Cc1nc2ccccc2nc1SCC(=O)N1CCC(C)CC1	none (no result: MMP-13 inhibitor)
Cc1ccc2nc(-c3cccc(NC(=O)c4ccc5c(c4)OCCO5)c3)oc2c1	ERa SRC1 inh 68[fluorescence artefact?]
O=C(COC(=O)c1cc(-c2cccs2)nc2ccccc12)NCc1ccco1	ERa SRC1 inh 65[fluorescence artefact?]
C=CCn1c(=O)c2ccccc2n2c(SCc3nc(N)nc(Nc4ccccc4C)n3)nnc12	none
O=c1[nH]c2cc3c(cc2cc1CN(Cc1nnnn1C1CCCC1)C1CCCC1)OCCO3	none (no result: MMP-13 inhibitor)
Cc1ccc(CCN2CC(C(=O)NCCCN3CCCCCC3)CC2=O)cc1 (centres undefined)	Smad3 inh 66, ERb SRC1 inh 58[fluorescence artefact?], ERa coact pot 917[fluorescence artefact?]
CC1(C)CC(=O)C(C(C2=C(O)CC(C)(C)CC2=O)c2cccc(O)c2)C(=O)C1 (centres undefined)	none (no result: Smad3 inh, ERa SRC1 inh, ERb SRC1 inh, ERa coact pot)
COc1ccc2cc3c(N)c(C(=O)NCc4ccco4)sc3nc2c1	ERa SRC1 inh 56.0[fluorescence artefact?]
CCCOc1ccc2c3c(c(=O)oc2c1OCCC)CCCC3	none (no result: MMP-13 inhibitor)
CCOC(=O)C1CCN(C(=O)c2ccc(OCC)c(OCC)c2)CC1	none
C[N+](C)(C)CCN[N@+]1(C)CCCc2ccccc21	Smad3 inh 103.2 (no result: MT1-MMP txn act, ERa SRC1 inh, ERb SRC1 inh, MMP-13 inhibitor, ERa coact pot)
Cc1ccccc1-c1nc(CS(=O)(=O)CC(=O)Nc2cc(F)ccc2F)c(C)o1	ERa coact pot 742.6[fluorescence artefact?]
COC(=O)c1ccc(NC(=O)c2ccccc2SC)cc1	none (no result: MMP-13 inhibitor)
C=CCNC(=O)C1CC(=O)N(c2ccc(Br)cc2)C1 (centres undefined)	ERb SRC1 inh 95.2[fluorescence artefact?]
O=C1CC(N2CCC(c3nc4ccccc4o3)CC2)C(=O)N1c1cc(Cl)cc(Cl)c1 (centres undefined)	none (no result: MMP-13 inhibitor)
Cc1ccc(S(=O)(=O)N2CCCCC2)cc1C(=O)Nc1ccc2cn[nH]c2c1	none
NS(=O)(=O)c1cc2c(cc1Cl)NC(C1C[C@H]3C=C[C@@H]1C3)NS2(=O)=O (some centres undefined)	none
O=C(NCC1CCCO1)c1cc(-c2ccco2)nc2ccccc12 (centres undefined)	ERa SRC1 inh 69[fluorescence artefact?], ERb SRC1 inh 75[fluorescence artefact?]
Cc1ccccc1C(=O)N1CCN(c2ccc(NC(=O)c3ccco3)cc2Cl)CC1	none
C=CCCCCCCCCc1nc(=S)[nH][nH]1	none (no result: MMP-13 inhibitor)
Cc1cc(C)cc(-c2nnc(SCC(=O)c3ccc4c(c3)OCCO4)o2)c1	ERa coact pot 221.3[fluorescence artefact?] (no result: MMP-13 inhibitor)
CCC1CCCCN1Cc1nc2c(c(=O)n(C)c(=O)n2C)n1CCC(C)C (centres undefined)	none
Cc1ccc(C)c2[nH]c(=O)c(C(c3nnnn3Cc3ccco3)N3CCc4ccccc4C3)cc12 (centres undefined)	ERa coact pot 220.2[fluorescence artefact?]
COc1ccc(OC)c(CN(CCCN2CCOCC2)S(=O)(=O)c2ccc(NC(C)=O)cc2)c1	ERa SRC1 inh 98.9[fluorescence artefact?]
COc1cc(C(=O)Nc2cc(-c3nc4cc(C)ccc4o3)ccc2C)cc(OC)c1OC	ERa SRC1 inh 74[fluorescence artefact?], ERb SRC1 inh 60[fluorescence artefact?]
Cc1sc2ncnc(SCC(=O)NC(=O)NCc3ccco3)c2c1C	ERa SRC1 inh 73, ERb SRC1 inh 81[fluorescence artefact?]
CC(C)OC(=O)CSc1nnc(-c2ccc(C(C)(C)C)cc2)n1N	ERa SRC1 inh 97.8[fluorescence artefact?]
Cc1ccc(C(=O)Nc2nc3ccccc3n2CCN2CCCC2)cc1	ERa coact pot 283.5[fluorescence artefact?]
Cc1ccc(S(=O)(=O)/N=C2/C=C(C3C(=O)CC(C)(C)CC3=O)C(=O)c3ccccc32)cc1	MT1-MMP txn act 2.1 (no result: MMP-13 inhibitor)
CCC(C)C(NC(=O)C(N)CC(C)C)C(=O)NC(CCC(=O)OCc1ccccc1)C(N)=O (centres undefined)	ERa coact pot 211.3 (no result: MT1-MMP txn act, MMP-13 inhibitor)
